# This is a sample that favours compounds with a hit; in the whole collection about 9.9% have one here.
# IL-1B inflam inh = qHTS for Inhibitors of Inflammasome Signaling: IL-1-beta AlphaLISA Primary Screen. THP-1 LPS/ATP IL-1B secretion, AlphaLISA, 16 h; hits give low values. activity change, % at 57.5 µM. 360,000 compounds, 4.7% hits. AID 743279, 2014; in the data active means activity change below about -50%; inconclusive means mostly about -30% to -49%; further: on the % scale 0 is the no-effect control and ±100 the full control effect
#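 THP-1 cells pretreated 1 hr with compounds (up to 57.5 uM final), then stimulated with LPS (250 ng/mL final) plus ATP (1.25 mM final); secreted IL-1B measured by AlphaLISA after 16 hr, decreased signal indicating inhibition.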
# KB-V1 cytotox = qHTS assay for MDR1-selective chemotherapeutics: Primary screen using the drug-selected MDR subline cells KB-V1. KB-V1 MDR cells viability, CellTiter-Glo, 72 h. Potency, µM (titrated, usually from 46.1 µM), actives largely listed as cytotoxic. 400,000 compounds, 3.4% hits. AID 1347076, 2019; further: potency means the concentration at half of the fitted maximal effect; on the % scale 0 is the no-effect control and ±100 the full control effect; nearly all actives have a fitted effect of over 60% in size
#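 Readout: CellTiter-Glo luminescence, 10 min after addition. Cells: KB-V1 MDR subline, 72 h at 37 degrees C with compound. Analysis: corrected, normalized data fitted to concentration-effect curves.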
# SW480 rerep = A quantitative high throughput screen for small molecules that induce DNA re-replication in SW480 colon adenocarcinoma cells; Potency, µM (titrated, usually from 46.1 µM), for the others: at the highest dose re-replication activation, most hits filed as activators; 340,000 compounds, 1.8% hits; SW480 DNA re-replication, Hoechst DNA content imaging, 48 h; AID 624297, 2012; further: potency means the concentration at half of the fitted maximal effect; % of control where 0% means no effect; nearly all actives have a fitted effect of over 55% in size
#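 Treated cells incubate 48 hr (37 C, 5% CO2), are stained 40 min with Hoechst, and nuclear fluorescence is enumerated; a rise in nuclei with high DNA signal marks re-replication.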
# MCF10A rereplic = A quantitative high throughput screen for small molecules that induce DNA re-replication in MCF 10a normal breast cells | MCF 10A DNA re-replication, Hoechst nuclear intensity, 48 h | Potency, µM (series often up to 46.1 µM), for inactives: at the top dose activity, positive = re-replication, hits mostly activators | 350,000 compounds, 2.9% hits | AID 624296, 2012; further: potency means the concentration at half of the fitted maximal effect; % of control where 0% means no effect; nearly all actives have a fitted effect of over 50% in size
# KB-3-1 tox = qHTS assay for MDR1-selective chemotherapeutics: Primary screen using the parental adenocarcinoma cell KB-3-1 | KB-3-1 viability, CellTiter-Glo ATP luminescence, 72 h | Potency, µM (top dose mostly 46.1 µM), most hits filed as cytotoxic | 400,000 compounds, 1.4% hits; further: potency means the concentration at half of the fitted maximal effect; on the % scale 0 is the no-effect control and ±100 the full control effect; nearly all actives have a fitted effect of over 60% in size
#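 KB-3-1 cells, DMEM (no phenol red) + 10% FBS; compound by pin transfer, 72 h, 37 °C. Readout: CellTiter-Glo luminescence after 10 min. Data normalized, curve-fitted.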
# Numbers without * were called inactive; i = inactive; ? = inconclusive; nt = no result given; ! = not active in a repeat; [ ] = remark or other dose. Unless noted, the call rests on the fitted dose curve; in most records, active means well fitted curve in the direction sought with a large enough effect; inconclusive means small, poorly fitted or top-dose-only effect, or another doubt; inactive means no such curve, though single readings can be large; an effect the other way counts as inactive or inconclusive.
SMILES,IL-1B inflam inh,KB-V1 cytotox,SW480 rerep,MCF10A rereplic,KB-3-1 tox
COC(=O)c1ccc(CN(c2ccc(C(=O)O)c(O)c2)S(=O)(=O)c2ccc(Cl)c([N+](=O)[O-])c2)cc1,-85.7*,i,-0.8%,3.66µM*,i
CCOc1ccc(N(CC(=O)Nc2cc(C)ccc2C)S(=O)(=O)c2c(C)[nH]c(=O)[nH]c2=O)cc1,12.6,i,-3.5%,0.5%,i
CC(C)(C)NC(=O)C[C@H]1C[C@H](C(=O)N2CCOCC2)[C@@]2(CCC3CCCC3)c3[nH]c4ccc(Cl)cc4c3CCN2C1=O,-60.3*,i,-0.2%,?,i
Cc1cc(C)n(C(N)=NC(=O)c2ccccc2)n1,18.2,i,nt,nt,i
Cc1cccc(NC(=O)CSCC(=O)Nc2ccccc2C(=O)NC2CC2)c1,-2.4,i,-312.4%,?,i
Cc1ccc(Cc2cnc(NC(=O)c3ccc4c(c3)CC(c3ccccc3)OC4=O)s2)cc1 (centres undefined),nt,i,nt,nt,i
Cn1c(=O)[nH]c2ccc([N+](=O)[O-])nc21,-1.5,i,-5.3%,0.6%,i
O=C1C=CC(=Nc2ccc(F)cc2)O1,-51.2*,?,?,18.4µM*,i
O=C(CN1CCN(S(=O)(=O)c2cc(Br)ccc2Br)CC1)NCc1ccccc1Cl,-18.5,3.66µM*,10.8%,11.7%,i
COCCNC(=O)c1nn(-c2ccc(C)cc2)c(=O)n(C)c1=O,nt,i,nt,nt,i
Cc1ccc(C)c(N2N=C(C(=O)OCC(=O)N(C)c3ccccc3)CCC2=O)c1,18.3,i,-4.9%,-1.9%,i
Cc1cc(C)n(Cc2cccc(C(=O)N/N=C/c3ccncc3)c2)n1,25.6,i,-3.2%,0.3%,i
COc1ccc(C2c3c4c(n(C)c3CCN2C)CCN(C)C4c2ccc(OC)cc2)cc1 (centres undefined),-54.7*,i,?,29.4%,i
O=C1C=CC(=O)c2c(O)c(N3CCN(CCOCCO)CC3)c(Br)c(O)c21,-116.9*,4.11µM*,?,3.0%,5.17µM*
CSc1ccc(/C=C/c2ccc3cccc(O)c3n2)cc1,20.4,?,23.5%,20.6µM*,i
O=S(=O)(Nc1ccc2c(c1)OCO2)c1ccc(Br)s1,6.4,i,?,18.4µM*,i
Cc1cccc(Oc2nccc(C(F)(F)F)c2C(=O)Nc2ccc(F)cc2F)c1,-0.4,i,-8.3%,5.4%,i
COc1ccc(CCC(=O)N2c3ccccc3N=C(c3ccc(C(F)(F)F)cc3)C2C(=O)NC2CCCC2)cc1 (centres undefined),-4.7,?,nt,nt,?
O=C(NN1C(=O)/C(=C/c2cccnc2)SC1=S)C(c1ccccc1)c1ccccc1,4.9,i,7.9%,13µM*,?
O=C(OCc1ccccc1)N1CCC2CC1c1cc(/C=C/CCCSc3ncccn3)ccc12 (centres undefined),17.4,i,nt,nt,i
O=C(Nc1cccc(O)c1)c1noc2c1CCc1ccccc1-2,-83.3*,23.1µM*!,3.3%,-1.3%,i
CCOC(=O)c1c(C)[nH]c(C2=NNC(=NC3CC3)SC2)c1C,-50.4*,i,-22.2%,-12.8%,i
CCN(CC(=O)Nc1ccc(C(C)=O)cc1)CC(=O)Nc1ccc2c(c1)OCCO2,19.1,i,-2.6%,-0.1%,i
CC1(c2ccc(Cl)cc2)NC(=O)N(CC(=O)NCCC2=CCCCC2)C1=O (centres undefined),-0.9,?,0.164µM*,16.8%,i
COc1ccc(OC)c(C(=O)N2CCCC(Nc3ccc(F)cc3)C2)c1 (centres undefined),i,i,-1.5%,1.2%,i
SMILES,IL-1B inflam inh,KB-V1 cytotox,SW480 rerep,MCF10A rereplic,KB-3-1 tox
CNC(=O)CS(=O)CC(=O)Nc1cc(OCCOC)c(Cl)cc1Cl (centres undefined),2.7,i,-15.8%,2.1%,i
COc1ccc2c(c1)OC[C@H]1[C@H]2N2C(=O)c3cc(C)ccc3NC(=O)[C@@]2(C)[C@H]1c1ccccc1,?,i,10.3µM*,?,i
CN1CCc2cccc3c2[C@H]1Cc1ccc(O)c(O)c1-3,-8.7,?,8.2µM*!,2.91µM*,?
CC1Cc2cc(-c3csc(NC(=O)Cc4ccccc4)n3)ccc2N1S(C)(=O)=O (centres undefined),-83.8*,3.26µM*,2.2%,16.0%,20.6µM*
O=C(NCC(c1cccs1)N1CCOCC1)c1cc(-c2ccc(F)cc2)nc2ccccc12 (centres undefined),-9.5,20.6µM*,12.0%,7.9%,i
COc1cc(OC)nc(Nc2nc(C(N)Cc3ccc(Cl)cc3)cs2)n1 (centres undefined),-88.5*,?,nt,nt,?
CCc1ccc(C(c2c(C)nn(-c3ccccc3)c2N)c2c(C)nn(-c3ccccc3)c2N)cc1,-67.1*,i,6.3%,?,i
Cc1nn(CCCC(=O)NCc2ccc(Cl)cc2)c(C)c1[N+](=O)[O-],-23.9,23.1µM*,-204.6%,-4.8%,i
COc1ccc(Cc2nc(C(=O)Nc3ccccc3)cs2)cc1,-53.6*,i,1.9%,23.0%,i
CC(C)CC(NC(N)=O)C(=O)NCCc1ccc(Cl)cc1 (centres undefined),16.3,i,1.4%,-1.4%,i
O=[N+]([O-])c1ccc2c(c1)C(=Nc1ccccc1)c1ccccc1-2,-11.4,i,8.6%,?,i
COc1ccc2oc(C(=O)OC(C)C(=O)N3C(C)CCCC3C)c(C)c2c1 (centres undefined),7.5,i,0.9%,?,i
Cc1c(C)c2ccc(OCC(=O)Nc3ccc(S(N)(=O)=O)cc3)c(C)c2oc1=O,-20.3,i,-1.0%,18.4µM*,i
O=C(Cc1ccc2ccccc2c1)Nc1nnc(-c2ccncc2)s1,nt,i,nt,nt,i
CCC(=O)NNC(=S)NC(=O)c1ccc(C)cc1,-60.7*,?,8.8%,3.7%,?
COc1ccc(CNC(=O)CCCn2nc(C)c([N+](=O)[O-])c2C)cc1OC,26.3,?,-4.5%,-1.1%,i
C=CCNC(=S)N1CCN(C2CCCCC2)CC1,-2.3,i,-4.4%,1.1%,i
COC(=O)N1CC(c2ccccc2)CC1=O (centres undefined),0.0,i,1.0%,-2.8%,i
NC1=NC2(CCC(c3ccccc3)CC2)n2c(nc3ccccc32)N1 (centres undefined),-54.1*,i,?,?,?
CCOC(=O)C1CCCN(C(=O)c2cc(Nc3ccc(OC)c(OC)c3)nc3ccccc23)C1 (centres undefined),-92.6*,i,2.6%,11.2%,i

# High-throughput results (PubChem)
